Data on 40 compounds can be found in PubChem BioAssay (NCI).

Compounds without any hit were thinned out: in the full panel of roughly 83,000, 20% have a hit.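 Activity criterion: percent growth below 10, measured after cells in 96-well plates were exposed to a single compound concentration for 48 hours.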 Values without a mark were called inactive. The source made the active and inactive calls.

This test has as its system HL-60(TB) leukemia. Put plainly: NCI-60 one-dose screen, 48 h (100 = growth as untreated, 0 = no growth, -100 = all killed). The note with it: 10 µM unless noted.
For the compound `Cc1ccc(C)c2c1SC1=NNC(Oc3ccc(Cl)cc3)=C(C#N)C(=N)N12`, the growth is 122%.
As to `Cc1nc(Cl)cc(N(c2cc(Cl)nc(C)n2)c2ncc(C(=O)Nc3c(C)cccc3Cl)s2)n1`, the growth is 81.3%.
For the compound `CCCCCCCCCCC(C[N+](C)(C)C/C=C/c1ccccc1)C(O)c1ccccc1` (stereo not given), the growth was -48.9% (active).
As for `COc1cc(Cc2cc(-c3ccc(Cl)cc3)n[nH]c2=O)ccc1O`, the figure is 93.5%.
`O=C(Nc1ccccc1C(=O)N/N=C(\c1ccccc1)c1ccccn1)c1ccc(F)cc1`: the growth was -1.1% (active).
Consider `COc1ccc(-c2nnc(COc3ccc(Cl)cc3Cl)o2)cc1OC`, for which the growth was 89.3%.
As for `O=C(Nc1ccc(I)cc1)c1cccc([N+](=O)[O-])c1O`, the growth is 9.44% (active).
Take `CCOC(=O)c1cnn(-c2nc(-c3ccc(F)cc3)c(C#N)c(N3CCOCC3)n2)c1N`: the growth was 93.1%.
For `CCOC(=O)C1=C(COCCN)NC(C)=C(C(=O)OC)C1c1ccccc1Cl` (stereo not given) the value was 95.5%; for `COc1ccc2c(-c3ccc(F)cc3)c(C#N)c(=NC(C)=O)oc2c1`, -17.4% (active); for `COC(=O)C1(C(=O)OC)C2C(=O)C3C(C21)C3(C(=O)OC(C)(C)C)C(=O)OC(C)(C)C` (stereo not given), 96.6%.
For `COc1ccc2nc(-c3ccc(-n4cncc4-c4ccc(OC)c(N)c4)cc3)sc2c1` the value was 80.7%; for `COc1ccc(-c2cc(-c3ccc(Cl)cc3)c(C#N)c(=O)n2Cc2ccc(C(=O)Nc3ccccc3N)cc2)cc1`, 84.7%; for `COc1ccc(/C=C/C(=O)/C=C(/C=C/c2ccc(OC)c(OC)c2OC)OB(F)F)c(OC)c1OC`, 8.53% (active).
Take `O=C(CO[N+](=O)[O-])Nc1ccc(C(=O)/C=C/c2ccc3c(c2)OCO3)cc1`: the growth is 73.7%.
Take `Oc1ccc(-c2nc3ccccc3s2)cc1CN(Cc1ccccn1)Cc1ccccn1`: the growth was 1.27% (active).
As to `Cc1ccccc1CC(N)C(=O)O` (stereo not given), the growth was 103%.
For `C=CC(C)(C)n1cc(C2=C(O)C(=O)C(c3cn(C(C)(C)C=C)c4ccccc34)=C(O)C2=O)c2ccccc21` the value was 69.4%; for `FC(F)(F)Oc1cccc(-c2cc(NCCCCCCNc3cc(-c4cccc(OC(F)(F)F)c4)nc4ccc(N5CCCC5)cc34)c3cc(N4CCCC4)ccc3n2)c1`, 21.7%.
With `C=C(C)C1CCC2(C(=O)O)CCC3(C)C(CCC4C5(C)CCC(O)C(C)(C)C5CCC43C)C12` (stereo not given), the growth was -40% (active).
Take `NC(C(=O)O)C(O)c1ccco1` (stereo not given): the growth was 116%.
For `Cc1cc(C(=O)c2ccccc2)cc(C)c1O` the value was 31.3%; for `O=C(N/N=C1\SCC(=O)N1c1ccccc1)c1cc(-c2cc3ccccc3o2)nn1-c1ccccc1`, 112%; for `COc1ccc(-c2nc3ccccn3c2/C=C/C(=O)c2cc(OC)c(OC)c(OC)c2)cc1OC`, 9.67% (active).
Regarding `CSc1nc2sc3cc(Cl)c(Cl)cc3n2c(=N)c1C#N`, the growth is 110%.
In the case of `CC(C)CCNCC(O)Cn1c2ccccc2c2ccccc21` (stereo not given), the growth is -14.8% (active).
For `COc1ccc(/C=C\c2cc(OC)c(OC)c(OC)c2)cc1OCC(=O)Nc1nc2ccccc2s1` the value was 18.7%.
Consider `O=C(c1nc2ccccc2[nH]1)C1C(c2ccc(Br)cc2)C2CC3CCCC[C@H]3N2[C@@]12C(=O)Nc1cc(Cl)ccc12` (stereo not given in full), for which the growth is 12.4%.
As to `C/C(=C/CCC(C)[C@@H]1CC[C@]2(C)C3=C(CC[C@@]12C)[C@@]1(C)CCC(=O)C(C)(C)[C@@H]1CC3)C(=O)O` (stereo not given in full), the growth was -58.8% (active).
Consider `CCN(CC)Cc1cc(Nc2ccnc3cc(Cl)ccc23)ccc1OC`, for which the growth was 86%.
In the case of `Cn1c(-c2ccccc2)cc(=O)n1-c1ccccc1`, the growth was 109%.
For `C[C@@H]1CC[C@H]2[C@@H](C)C(O)O[C@@H]3O[C@]4(C)CC[C@@H]1[C@]32OO4` (stereo not given in full) the value was -24.4% (active); for `CCCn1nc(C(=O)N(C)Cc2ccccc2)c2c1CCC(N1CCc3ccccc31)C2` (stereo not given), 98%; for `COc1ccc(/C=C/c2nc(N3CCOCC3)c3cc(F)c(F)cc3n2)cc1OC`, -2.81% (active).
As for `COC1=CC(c2ccc[nH]2)=N/C1=C\c1[nH]c(C)c(C(=O)Oc2ccccc2)c1C`, the figure is 11.4%.
For the compound `CC(=O)Nc1ccc(-c2ccc3c(c2)NC(=O)/C3=C\c2ccc[nH]2)cc1`, the growth was 95.5%.
Consider `COc1ccc(C2=C(Nc3ccc(C(=O)Nc4ccccc4)cc3)C(=O)N(C)C2=O)cc1`, for which the growth is 69.9%.
Regarding `CN1CCN(CC(=O)Nc2ccc(-c3nc4ccccc4s3)cc2)CC1`, the growth is 96.4%.
On to `CC1(C)COC(=S)N1`, for which the growth is 80.3%.
For `CCCCCCCCCCCCCCCCCCNC(=O)[C@H]1CSC(c2ccc(F)c(OC)c2)N1` (stereo not given in full), the growth was -68% (active).
